Calb FLC: C. albicans growth inhibition with fluconazole, primary screen, CaCi-2 strain, Alamar Blue fluorescence; C. albicans CaCi-2 (fluconazole-resistant clinical isolate) + fluconazole, 48 h; growth inhibition, % (concentration not given with the values); 300,000 compounds, 0.57% hits; AID 1979, 2009;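 active = growth inhibition above about 58% in most replicates, limit read from the data, passing the limit was not always enough; inconclusive = exactly half the replicates above a set limit; inactive = most replicates below a set limit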;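 note: all wells also contain fluconazole at 8 µg/ml as a sub-toxic cotreatment; 0% = median of DMSO wells and 100% = median of geldanamycin control wells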
Beta apoptosis: inhibitors of cytokine-induced beta cell apoptosis, primary screen, luminescence. AID 435005, 2010. 300,000 compounds, 0.8% hits. protection from apoptosis, % (no concentration beside the values). INS-1E cytokine-induced death, ATP luminescence, 48 h; percent of positive-control rescue, neutral wells zero;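 active = Every replicate reaches about 75%, or at least half do and their mean reaches it too, limit read from the data; inconclusive = At least half of replicates reach the limit but their mean does not; inactive = Under half of replicates reach the limit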;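 note: 0% = cytokine-treated negative control wells and 100% = positive control rescue; higher means more ATP so stronger rescue from cytokine killing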
CSC inhib: cancer stem cell viability inhibitors, primary screen, luminescence; AID 2717, 2010; inhibition, % at 7.5 µM; 300,000 compounds, 1.1% hits; cancer stem cell-like cells viability; in the data active = inhibition above about 75%; inconclusive = no clear call, values can overlap the other calls; tested in HMLE shEcad cells
PP1 inh: PP1-alpha phosphatase inhibitors, primary screen, counter-screen for PP5 inhibitor project, biochemical, fluorescence, OMFP substrate, single point | 320,000 compounds, 0.9% hits | inhibition, % at 6.7 µM | purified PP1alpha | AID 2235, 2010 | Serine/threonine-protein phosphatase PP1-alpha catalytic subunit (Homo sapiens), P62136;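 active = inhibition above the mean inhibition of all tested compounds plus 3 SD, computed separately for each screening campaign, cut at about 15% in these data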
PP5 inh: PP5 phosphatase inhibitors, primary screen, biochemical, fluorescence; Serine/threonine-protein phosphatase 5 (Homo sapiens), P53041; purified PP5c, OMFP substrate fluorescence; inhibition, % at 6.7 µM; 320,000 compounds, 0.18% hits;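 active = inhibition above the campaign's mean inhibition across all tested compounds plus 3 SD, cut at about 9.5% in these data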;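 note: 0% = DMSO only and 100% = 100 µM cantharidin control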
Mdm2-MdmX inh: inhibitors of human Mdm2-MdmX association, primary screen, cell-based, luminescence, split luciferase, SaOS-2, uHTS. SaOS-2 split-luciferase Mdm2/MdmX complementation. 330,000 compounds, 3% hits. inhibition, % at 8 µM. Protein Mdm4 (Homo sapiens) + E3 ubiquitin-protein ligase Mdm2 (Homo sapiens), …;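 active = inhibition of at least 50% at 8 µM in the primary screen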
Mdm2 MdmX conf: Mdm2-MdmX complex disruptors, retested hits, confirmation, luminescence, single concentration | shares compounds with Mdm2-MdmX inh | Mdm2-MdmX binding, luminescent assay | inhibition, % at 8 µM | 10,000 compounds, 55% hits | AID 489028, 2010; in the data active = inhibition above about 40%
Full FLuc ctr: full-length luciferase signal inhibition, confirmation, counter-screen for Mdm2/MdmX interaction inhibitor project, cell-based, single concentration, SaOS-2. 6,200 compounds, 77% hits. shares compounds with Mdm2-MdmX inh. inhibition, % at 8 µM. SaOS-2 full-length luciferase counterscreen, luminescence;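 active = mean inhibition at 8 µM reaching about 37%, which flags the compound as non-specific, limit read from the data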;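 note: p53-null SaOS-2 cells with luciferase driven by a doxycycline-inducible promoter; compound on cells about two nights before reading with doxycycline added after day one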
Numbers without * were called inactive; ? = inconclusive; . = no result given. An excerpt weighted towards active compounds, which were near 4.9% of everything screened.

SMILES	Calb FLC	Beta apoptosis	CSC inhib	PP1 inh	PP5 inh	Mdm2-MdmX inh	Mdm2 MdmX conf	Full FLuc ctr
C[n+]1c2n(c3ccccc31)N=C(c1cc(C(C)(C)C)c(O)c(C(C)(C)C)c1)CS2	9	107*	-14	7	2	78*	75*	38*
CCN1CCN(C(=O)N2CCOCC2)CC1	-2	0	.	-4	3	23	.	.
S=C(NCc1ccccc1)NC1CCSc2ccccc21 (stereo not drawn)	14	6	-2	-2	3	-5	.	.
COc1ccc(C(c2c(C)[nH]n(C(N)=S)c2=O)C(C#N)C#N)cc1 (stereo not drawn)	.	-1	3	0	-1	-6	.	.
O=S1(=O)N[C@H](c2ccccc2)C[C@H](c2ccc(C(F)(F)F)cc2)O1	11	2	0	-2	3	-12	.	.
C#CCOCCOCCOCCNc1nc(N2CCN(C(=O)CCCCCCCCCCNC(=O)Cn3cc(C[C@@H](C)O)nn3)CC2)nc(N2CCN(C(=O)CCCCCCCCCCNC(=O)[C@H](CCCN=C(N)N)n3cc(C[C@@H](C)CC)nn3)CC2)n1	36	61	-14	11	5	9	.	.
COC(=O)c1[nH]c2ccc(C)cc2c1NC(=O)C(C)N1CCN(C2CCCCC2)CC1 (stereo not drawn)	-9	-5	-10	-2	0	53*	31	.
COc1ccc(C2CC(c3cccs3)=NN2C(=O)CSC2=NCCS2)cc1 (stereo not drawn)	10	-2	19	4	2	54*	14	.
CCOC(=O)N1CCC(N(CCN(C)C)C(=S)Nc2cc(Cl)cc(Cl)c2)CC1	5	-12	20	-4	0	67*	42*	50*
CCCCCC(=O)Nc1cc(S(=O)(=O)N2CCOCC2)ccc1N1CCN(C)CC1	-6	0	2	-3	-3	14	.	.
O=C(NCc1ccccc1)c1nncc(-c2ccccc2)n1	.	-22	-14	-5	-1	4	.	.
O=C(O)C12CC3CC(C1)CC(n1ncc(NCc4ccccc4)c(Cl)c1=O)(C3)C2	-2	-3	-15	-4	1	19	.	.
CCOC(=O)Cc1csc(NS(=O)(=O)c2ccc(SC)cc2)n1	0	-4	0	-4	0	-5	.	.
COc1ccc(C(CCN2CCCC2)c2c(OC)cc(OC)c3c(-c4ccccc4)cc(=O)oc23)cc1 (stereo not drawn)	-21	4	3	8	3	38	.	.
CCOc1cccc2cc(C(C)=O)oc12	9	-2	-7	-3	-1	15	.	.
O=C(CNc1ccc2ccccc2c1)NNC1=NCCC1	22	1	-5	-5	4	5	.	.
COc1ccc(C(=O)Nc2nc3c(s2)CCCC3)cc1S(=O)(=O)N1CCCc2ccccc21	2	37	.	4	5	91*	90*	23
CC(Oc1ccc(Br)cc1)C(=O)Nc1ccc(S(=O)(=O)N(C)C2CCN(C)CC2)cc1 (stereo not drawn)	3	22	29	-6	-2	59*	39	76*
Cn1c(Sc2ccc(Br)cc2)c(C=O)c2ccccc21	0	8	-13	0	0	84*	72*	53*
CCCCn1cnc2c(c(-c3ccccc3)c(-c3ccccc3)n2Cc2ccco2)c1=N	-5	114*	87*	4	1	98*	73*	60*
COC(=O)c1ccc(C2/C(=C(/O)c3ccc(OC)cc3)C(=O)C(=O)N2c2cc(C)on2)cc1 (stereo not drawn)	-21	-5	-1	2	3	7	.	.
CCCNC(=O)c1c(O)c2cccc3c2n(c1=O)CCC3	-9	-3	6	.	.	.	.	.
COC(=O)c1cccc(C23CC4(C2)[C@H](CN(Cc2ccc(C(F)(F)F)cc2)[C@@H]4c2ccccc2)C3c2ccc(C(F)(F)F)cc2)c1 (stereo partly drawn)	-13	33	17	0	-2	73*	59*	24
COc1ccc(OC)c(NS(=O)(=O)c2ccc(N3CCCC3=O)cc2)c1	-12	15	57	-2	0	72*	57*	83*
COc1ccc(OC)c(C2=Nn3c(nnc3-c3cc(OC)c(OC)c(OC)c3)SC2)c1	-12	25	-8	-3	1	39	.	.
SMILES	Calb FLC	Beta apoptosis	CSC inhib	PP1 inh	PP5 inh	Mdm2-MdmX inh	Mdm2 MdmX conf	Full FLuc ctr
C/C(=N\NC(=O)c1cc(C2CC2)nc2ccccc12)c1ccc(O)cc1O	101*	95*	-12	-1	2	75*	78*	38*
CCCc1ccc(C2C3=C(CC(C)(C)CC3=O)NC3=C2C(=O)c2ccccc23)cc1 (stereo not drawn)	105*	35	89*	10	3	76*	-2	.
COc1cc(C2CC(=O)N(c3ccc(C)cc3)C(=O)C2)cc(OC)c1OC	-1	7	50	-2	-1	54*	41*	61*
N/C(=N\OC(=O)c1ccc(=O)n(Cc2ccccc2)c1)c1ccccn1	-4	-6	-9	0	-1	21	.	.
O=C(NCCc1ccccc1)C(=O)NCC1CCNCC1	44	0	4	-1	-3	10	.	.
Cc1cccc(OCCOC(=O)c2ccc(F)c(S(=O)(=O)N3CCOCC3)c2)c1	.	-2	-15	-1	1	-1	.	.
ClC1=C(Cl)C(Cl)=C(Cl)C1=C/C=C/c1ccccc1	-2	116*	103*	-5	0	100*	99*	8
O=C(NCc1ccco1)c1cc(S(=O)(=O)N2CCCC2)ccc1Cl	-6	0	-9	0	3	-8	.	.
NC(=S)N=Nc1c(O)[nH]c2ccccc12	-4	6	-2	2	-1	-17	.	.
N/C(CCS(=O)(=O)c1ccc(Cl)cc1)=N\OC(=O)c1ccc(Cl)cc1	28	0	5	-1	0	55*	18	.
O=C1N[C@@H](Cc2ccccc2)COC(=O)[C@@H](Cc2ccc(F)cc2)CC/C=C/C[C@H]1CC(=O)N(CCO)Cc1ccccc1	.	-2	-4	.	.	52*	16	.
Cc1ccc(C(=O)Cn2c(NCCO)nc3ccccc32)cc1	-3	-1	-8	-2	1	-5	.	.
CCn1ncc(C2=NOC(C(=O)NCc3ccccc3)C2)c1C (stereo not drawn)	2	6	69	2	-2	62*	52*	84*
COc1ccc(/C=N\NC(=O)c2ccccc2OC)cc1COc1c(F)c(F)c(F)c(F)c1F	5	0	11	4	7	5	.	.
Cc1ccc(-c2nnn(CC(=O)N(CC(=O)NC3CCCC3)c3ccc(F)c(Cl)c3)n2)o1	0	9	.	2	2	60*	15	.

Screens: PubChem BioAssay, several laboratories
